According to PubChem BioAssay (Tox21):
“And” between values parts separate entries of the source, which are not always exact repeats. Identical values can stand only once. Records with an inconclusive call do not appear. The source made the active and inactive calls. Unless noted, calls come from the whole dose curve; as a rule, active = well fitted curve in the direction sought with a large enough effect in the repeat runs; inconclusive = weak or mixed curves; inactive = no such curve, though single readings can be large; an effect the other way counts as inactive or inconclusive.

Tests used:
[1] = qHTS assay for small molecule agonists of the p53 signaling pathway (AID 651631; calls by dose curve; note: nearly all actives have a fitted effect of over 15% in size; note: potency is the fitted concentration of half-maximal effect)
How it was run: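 We treat p53RE-bla HCT-116 cells with compounds for 16 h at 37 °C, add LiveBLAzer B/G FRET substrate for 2 h at room temperature, and measure fluorescence intensity.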

[2] = qHTS assay for small molecules that induce genotoxicity in human embryonic kidney cells expressing luciferase-tagged ATAD5 (AID 651632); note: nearly all actives have a fitted effect of over 15% in size
How it was run: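 Concentration-response screen for ATAD5 upregulation in HEK293T luciferase reporter cells; 16 hr treatment at 37C, then luminescence after 30 min with Amplite at room temperature.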

[3] = qHTS assay for small molecules that induce genotoxicity in human embryonic kidney cells expressing luciferase-tagged ATAD5 - cell viability (AID 651634; calls by dose curve; note: nearly all actives have a fitted effect of over 25% in size; note: potency is the fitted concentration of half-maximal effect)
How it was run: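 15.5 hr compound or vehicle exposure of HEK293T cells expressing luciferase-tagged ATAD5 at 37C; live-cell protease activity is read by fluorescence after 30 min of CellTiter-Fluor.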

[4] = qHTS assay for small molecule disruptors of the mitochondrial membrane potential - cell viability (AID 720634; calls by dose curve; note: nearly all actives have a fitted effect of over 20% in size; note: potency is the fitted concentration of half-maximal effect)
How it was run: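 In this qHTS format, HepG2 cells plated overnight were pinned with compound, incubated 1 hr, and assayed for ATP luminescence with CellTiter-Glo after m-MPI dye addition.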

[5] = qHTS assay to test for compound auto fluorescence at 590 nm (red) in HepG2 cells (AID 720674)
How it was run: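 Intrinsic compound fluorescence in the red window (Ex/Em 540/590 nm) is measured in attached HepG2 cells exposed for 1 hr, DMSO vehicle as baseline, benchmarked to Rose Bengal sodium.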

[6] = qHTS assay to test for compound auto fluorescence at 535 nm (green) in HepG2 cells (AID 720675)
[7] = qHTS assay to test for compound auto fluorescence at 460 nm (blue) in HEK293 cells (AID 720678)
How it was run: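 Measured: blue fluorescence (Ex 405/Em 460 nm) of compound-treated HEK293 cells, incubated overnight at 37C with 5% CO2 and scaled to triamterene equivalents.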

[8] = qHTS assay to test for compound auto fluorescence at 590 nm (red) in HEK293 cells (AID 720679)
How it was run: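 Using HEK293 cells at 2,000 per well, the screen added 23 nL of each compound after cell attachment and incubated overnight (37C, 5% CO2). The plate reader then captured red-label fluorescence, Ex/Em 540/590nm.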

[9] = qHTS assay to test for compound auto fluorescence at 535 nm (green) in HEK293 cells (AID 720680)
[10] = qHTS assay to test for compound auto fluorescence at 460 nm (blue) in HEK293 cell free culture (AID 720681)
How it was run: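 Test compounds were pinned into cell-free culture medium (DMEM with 10% FBS) and fluorescence was read directly at Ex/Em 405/460 nm. Signals were expressed as fluorescence equivalents of triamterene, with DMSO vehicle as control.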

[11] = qHTS assay to test for compound auto fluorescence at 535 nm (green) in HEK293 cell free culture (AID 720682)
How it was run: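 Green-channel intensity (Ex/Em 485/535 nm) was recorded from compound-treated wells containing only DMEM with 10% FBS. Fluorescein provided the equivalency standard.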

[12] = qHTS assay to test for compound auto fluorescence at 590 nm (red) in HEK293 cell free culture (AID 720683)
How it was run: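 Tox21 10K library compounds were pinned into cell-free DMEM with 10% FBS and fluorescence was read at excitation 540 nm. Activity is expressed as Rose Bengal sodium equivalency.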

[13] = qHTS assay to test for compound auto fluorescence at 590 nm (red) in HepG2 cell free culture (AID 720684)
How it was run: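 Ex 540 / Em 590 nm read of compound in cell-free MEM (10% FBS). Rose Bengal sodium reference.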

[14] = qHTS assay to test for compound auto fluorescence at 460 nm (blue) in HepG2 cell free culture (AID 720685)
How it was run: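 Cell-free plates of MEM plus 10% FBS received 23 nL compound or DMSO vehicle; blue-channel (405/460 nm) intensity scored against triamterene as reference fluorophore.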

[15] = qHTS assay to test for compound auto fluorescence at 535 nm (green) in HepG2 cell free culture (AID 720686)
[16] = qHTS assay to test for compound auto fluorescence at 460 nm (blue) in HepG2 cells (AID 720687)
How it was run: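 Cells (2,000/well in MEM with 10% FBS) attached overnight at 37 C, then were exposed to compound or DMSO for 1 hr at 37 C, 5% CO2. Fluorescence read at Ex/Em 405/460 nm, expressed as triamterene-equivalent signal.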

[17] = qHTS assay for small molecule agonists of the p53 signaling pathway - cell viability (AID 651633; calls by dose curve;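 note: p53RE-bla HCT reporter cells with a stable beta-lactamase p53 reporter; nearly all actives have a fitted effect of over 30% in size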)
How it was run: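 p53RE-bla cells, seeded at 4,000 per well and rested 5 h at 37 C/5% CO2, received compounds in DMSO for 16 h at 37 C. CellTiter-Glo was then added, and luminescence was read after 30 min at room temperature to gauge cytotoxicity.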

[18] = qHTS assay for small molecule disruptors of the mitochondrial membrane potential (AID 720635); note: potency is the fitted concentration of half-maximal effect
How it was run: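 HepG2 cells (2,000/well) attached overnight at 37C, then took compound for 1 hr at 37C, 5% CO2. Mito-MPS dye was added for 30 min; fluorescence was read at 490/535 nm (monomers) and 540/590 nm (aggregates).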

[19] = biological target: Glucocorticoid receptor (Homo sapiens) (UniProt P04150); test: qHTS assay to identify small molecule agonists of the glucocorticoid receptor (GR) signaling pathway (AID 720691; active = well fitted activation curve with a large enough effect in the signal ratio in the repeat runs, not every such curve was filed as active; the % refers to the signal ratio); conditions: GR-bla HeLa, beta-lactamase reporter ratio, 18 h; activation: at 62.4 µM (top of the series)
Chain of Glucocorticoid receptor (Homo sapiens) (P04150 whole entry, looked up): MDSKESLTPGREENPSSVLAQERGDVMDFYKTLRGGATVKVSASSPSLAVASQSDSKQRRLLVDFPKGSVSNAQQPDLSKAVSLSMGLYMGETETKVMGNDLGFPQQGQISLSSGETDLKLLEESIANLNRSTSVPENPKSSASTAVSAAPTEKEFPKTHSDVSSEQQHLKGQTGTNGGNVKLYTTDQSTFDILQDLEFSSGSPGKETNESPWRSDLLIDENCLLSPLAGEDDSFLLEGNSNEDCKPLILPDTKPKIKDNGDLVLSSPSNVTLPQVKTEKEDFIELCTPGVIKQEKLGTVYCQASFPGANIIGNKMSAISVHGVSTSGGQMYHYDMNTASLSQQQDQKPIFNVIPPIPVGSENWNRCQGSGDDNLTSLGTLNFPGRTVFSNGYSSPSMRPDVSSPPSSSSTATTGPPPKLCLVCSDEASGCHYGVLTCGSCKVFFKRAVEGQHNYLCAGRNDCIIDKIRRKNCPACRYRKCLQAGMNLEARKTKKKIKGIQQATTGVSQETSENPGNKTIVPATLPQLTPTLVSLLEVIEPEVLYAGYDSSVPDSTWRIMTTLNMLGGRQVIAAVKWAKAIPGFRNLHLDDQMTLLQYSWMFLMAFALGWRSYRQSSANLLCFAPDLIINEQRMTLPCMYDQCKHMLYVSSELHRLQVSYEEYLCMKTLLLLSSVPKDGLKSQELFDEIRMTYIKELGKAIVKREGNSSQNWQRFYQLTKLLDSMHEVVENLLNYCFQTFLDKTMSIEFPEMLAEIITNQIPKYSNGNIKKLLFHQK
How it was run: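 Measures GR pathway activation through a GRE-beta-lactamase reporter stably integrated in HeLa cells, with 18 h compound treatment at 37 C and fluorescence detection using a FRET substrate.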

[20] = biological target: Glucocorticoid receptor (Homo sapiens) (UniProt P04150); test: qHTS assay to identify small molecule antagonists of the glucocorticoid receptor (GR) signaling pathway (AID 720692; active = well fitted inhibition curve with a large enough effect in the signal ratio in the repeat runs, not every such curve was filed as active; the % refers to the signal ratio; note: potency is the fitted concentration of half-maximal effect)
How it was run: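 Tox21 10K library screened in concentration-response for blockade of dexamethasone (5 nM final)-induced GRE-bla reporter activity in HeLa cells; 18 h treatment, fluorescence read.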

Measured: Potency

CNC(=O)Oc1cc(C)cc(C(C)C)c1
not listed: [17] | [18] | [19] | [20]
inactive: all other assays above

C[N+]1(C)[C@@H]2CC[C@H]1CC(OC(=O)C(CO)c1ccccc1)C2 (stereo partly drawn)
not listed: [3] | [5] | [11]
inactive: all other assays above

C=CCBr
not listed: [9] | [12] | [17] | [18] | [20]
inactive: all other assays above

Oc1ccc(Cl)c(Cl)c1
active: [18] 6.75 µM
not listed: [3] | [4] | [11] | [17] | [19] | [20]
inactive: all other assays above

ClC1=C(Cl)[C@]2(Cl)[C@@H]3[C@H]4C[C@H]([C@@H]5O[C@H]45)[C@@H]3[C@@]1(Cl)C2(Cl)Cl
not listed: [3] | [5] | [18]
inactive: all other assays above

N#CCCl
not listed: [17] | [18] | [19] | [20]
inactive: all other assays above

Cc1cccc(Cc2cnc[nH]2)c1C
not listed: [3] | [11] | [18]
inactive: all other assays above

N#Cc1ccc(N(CC(N)=O)CC(F)(F)F)cc1C(F)(F)F
not listed: [8] | [9] | [17] | [18] | [19] | [20]
inactive: all other assays above

[Cl][Hg][c]1ccccc1
active: [1] 6.11 µM | [18] 6.11 µM
inactive: [2] | [5] | [6] | [7] | [9] | [10] | [11] | [13] | [14] | [16]

O=C1C2(Cl)C3(Cl)C4(Cl)C(Cl)(Cl)C5(Cl)C3(Cl)C1(Cl)C5(Cl)C24Cl (stereo not drawn)
active: [1] 60.1 µM | [4] 1.9 µM | [18] 536 nM and 585 nM
not listed: [3] | [17] | [19] | [20]
inactive: all other assays above

CCC(C)Br (stereo not drawn)
not listed: [9] | [17] | [18] | [19] | [20]
inactive: all other assays above

CO/N=C(\C(=O)OC)c1ccccc1CO/N=C(\C)c1cccc(C(F)(F)F)c1
active: [1] 1.09 µM | [4] 21.7 µM | [18] 9.69 µM
not listed: [11] | [17] | [19] | [20]
inactive: all other assays above

C#CCO
not listed: [4] | [8] | [12] | [18]
inactive: all other assays above

CCCC[N+]1(C)CCCC1 (tested in a mixture with another compound)
not listed: [3] | [18] | [19] | [20]
inactive: all other assays above

CC[C@]1(O)CC[C@H]2[C@@H]3CCC4=CCCC[C@@H]4[C@H]3CC[C@@]21C
active: [1] 3.76 µM | [3] 10.6 µM | [20] 1.69 µM
not listed: [4] | [18] | [19]
inactive: all other assays above

C[C@H]1[C@H](c2ccc(Cl)cc2)SC(=O)N1C(=O)NC1CCCCC1
not listed: [4] | [8] | [15] | [17] | [18] | [20]
inactive: all other assays above
